# Many of the other results were omitted from the sample, so hits are more common in it than they were.
# 12-LOX inh: ALOX12 (human) lipoxygenase inhibition; purified 12hLO, xylenol orange hydroperoxide absorbance; Potency, µM (top dose mostly 108 µM), inactives show at the top dose activity change, negative = inhibition, actives largely listed as inhibitors; AID 1671190; 580,000 tested, 1.1% active; also: potency is read from the fitted curve at half-maximal effect
# Target sequence (P18054 whole entry, looked up): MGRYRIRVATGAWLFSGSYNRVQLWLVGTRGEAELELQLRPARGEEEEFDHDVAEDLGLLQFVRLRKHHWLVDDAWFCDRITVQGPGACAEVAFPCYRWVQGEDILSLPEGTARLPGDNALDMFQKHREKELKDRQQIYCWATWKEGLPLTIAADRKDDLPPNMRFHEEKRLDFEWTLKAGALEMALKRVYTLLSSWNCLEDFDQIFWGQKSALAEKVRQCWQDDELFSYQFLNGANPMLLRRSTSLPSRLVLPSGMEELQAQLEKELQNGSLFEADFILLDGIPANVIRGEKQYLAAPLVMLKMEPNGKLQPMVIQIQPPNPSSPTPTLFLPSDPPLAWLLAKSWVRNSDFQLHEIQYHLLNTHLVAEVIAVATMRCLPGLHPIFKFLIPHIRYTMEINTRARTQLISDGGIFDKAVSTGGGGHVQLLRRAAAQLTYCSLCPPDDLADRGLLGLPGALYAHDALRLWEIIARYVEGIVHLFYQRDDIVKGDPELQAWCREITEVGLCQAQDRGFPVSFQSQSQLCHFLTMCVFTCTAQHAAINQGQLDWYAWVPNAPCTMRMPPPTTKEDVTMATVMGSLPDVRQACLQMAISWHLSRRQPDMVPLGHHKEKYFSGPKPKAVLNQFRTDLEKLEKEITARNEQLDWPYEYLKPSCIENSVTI
#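 Purified human 12hLO (150 nM final) in 25 mM Hepes, 0.01% Triton X-100, pH 7.0 was preincubated 15 min at room temperature with compound. Then 40 uM arachidonic acid was added, 30 min. Hydroperoxide was read by Fe-XO absorbance ratio 573/405 nm.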
# IL1B secr inh: blocks inflammasome-driven IL-1 beta release; activity change, % at 57.5 µM; 360,000 tested, 4.7% active; THP-1 LPS/ATP IL-1B secretion, AlphaLISA, 16 h; active compounds read low; AID 743279; in the data active = activity change below about -50%; inconclusive = mostly about -30% to -49%
#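 Secreted IL-1B measured by AlphaLISA bead assay after 16 h compound exposure of THP-1 cells; compounds (final up to 57.5 uM) added 1 h before LPS (250 ng/mL) and ATP (1.25 mM) stimulation; lower signal means less secretion.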
# HT1080-NT tox: kills 2HG-producing HT-1080-NT fibrosarcoma cells | HT-1080-NT fibrosarcoma viability, CellTiter-Glo ATP luminescence, 48 h | Potency, µM (titrated, usually from 46.1 µM), for inactives: top-dose activity, negative = less viability, actives largely listed as cytotoxic | 360,000 tested, 1.6% active;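 also: NT is the 2HG producing partner of a matched IDH1 knockdown line; potency is read from the fitted curve at half-maximal effect; 0% = DMSO-treated cells and -100% = media-only wells without cells; nearly all actives have a fitted effect of over 55% in size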
#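 Luminescent CellTiter-Glo readout after 48 hours of compound exposure at 37 degrees C defined viability of HT-1080-NT cells. Activity was normalized to DMSO wells and cell-free media wells; concentration-response curves were fitted and assigned curve classes.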
# HT1080 IDH1KD tx: toxicity to HT-1080 IDH1 knockdown cells (counter line); HT-1080 IDH1 knockdown viability, ATP luminescence, 48 h; Potency, µM (top dose mostly 46.1 µM), inactives show at the top dose activity, negative = toxicity, actives largely listed as cytotoxic; 360,000 tested, 2% active;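 also: potency is read from the fitted curve at half-maximal effect; 0% = DMSO wells and -100% = cell-free medium wells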
#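 Assay cells: HT-1080 with IDH1 knockdown, 750 per well, RPMI/5% FBS. Exposure: 48 h at 37 °C following 2 h pre-incubation. Read: CellTiter-Glo luminescence; fitted concentration-response, curve class assigned.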
# TDP1 cell noCPT: qHTS for Inhibitors of human tyrosyl-DNA phosphodiesterase 1 (TDP1): qHTS in cells in absence of CPT; DT40 Tdp1-/- hTDP1 cells, no CPT, ATP luminescence, 48 h; Potency, µM (titrated, usually from 46.2 µM), for inactives: at the highest dose activity change, negative = growth inhibition, most hits filed as inhibitors; 420,000 tested, 15% active; AID 686978, 2013; also: potency is read from the fitted curve at half-maximal effect; nearly all actives have a fitted effect of over 55% in size
#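 Chicken DT40 Tdp1-/- cells stably complemented with human TDP1 were seeded at 400 cells/well with DMSO in place of 20 nM camptothecin. After compound pinning, cells grew at least 48 hr at 37 °C; viability read by CellTiter-Glo luminescence.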
# DT40 TDP1 CPT: growth inhibition of DT40 Tdp1-/-;hTDP1 cells with camptothecin (screen for TDP1 inhibitors). Potency, µM (doses to about 46.2 µM), without a hit: at the top dose activity change, negative = growth inhibition, most hits filed as inhibitors. 420,000 tested, 12% active. chicken DT40 Tdp1-/-;hTDP1 cells + 20 nM CPT, ATP luminescence, 48 h; also: potency is read from the fitted curve at half-maximal effect; nearly all actives have a fitted effect of over 55% in size
#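 Chicken DT40 Tdp1-/- cells complemented with human TDP1, 400 cells/well, exposed to compounds plus 20 nM camptothecin for at least 48 h at 37 C; viability read as ATP content by CellTiter-Glo luminescence.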
# An asterisk follows results filed as active; u = inconclusive; x = no result given; [ ] = another dose, or the depositor's remark. Unless noted, calls follow the shape of the dose curve; as a rule, active = well fitted curve in the direction sought with a large enough effect; inconclusive = small, poorly fitted or top-dose-only effect, or another doubt; inactive = no such curve, though single readings can be large; an effect the other way counts as inactive or inconclusive. Unless noted, % is scaled to controls: 0 for no effect and ±100 for the full control effect.
SMILES,12-LOX inh,IL1B secr inh,HT1080-NT tox,HT1080 IDH1KD tx,TDP1 cell noCPT,DT40 TDP1 CPT
C=CCOc1c(Cl)cc(CNc2ccc3[nH]c(=O)[nH]c3c2)cc1OC,15.7%,0.0,u,u,u,13µM*
Cc1ncc2c(n1)C[C@@H]1CC[C@H]2N1C(=O)CCC1CCCC1,16.8%,x,x,x,x,x
COC(=O)C1=C(c2ccc(-c3ccccc3)c(F)c2)C[C@@H]2CC[C@H]1N2C(=O)NCCO,6.7%,-6.2,8.8%,-1.3%,20.6µM*,u
CCCNC(=O)N1[C@H]2CC[C@@H]1C(C(=O)OC)=C(c1ccc(-c3ccccc3)c(F)c1)C2,2.7%,u,-13.0%,-5.9%,7.31µM*,9.2µM*
O=C(Cc1ccc(Cl)cc1)N1Cc2ccccc2CC2(CCCN2CC2CCNC2)C1 (stereo not drawn),6.5%[6.33 µM],x,x,x,x,x
COC(=O)C1=C(c2ccc(F)cc2F)C[C@@H]2CC[C@H]1N2C(=O)NCCOc1ccccc1,8.8%,-11.1,-6.9%,1.0%,u,23.1µM*
COCCn1c(C)cc(C(=O)NC2CCc3nnc(C)n3CC2)c1C (stereo not drawn),-0.4%,x,x,x,x,x
COc1ccc(-c2cc3nc(C)c(CCC(=O)N4CCN(c5cc(C)ccc5C)CC4)c(C)n3n2)c(OC)c1,-9.6%,x,x,x,9.2µM*,8.2µM*
CN1Cc2ccccc2-n2ccnc2C12CCN(C(=O)Cc1cccc(F)c1)CC2,42.7%,x,x,x,x,x
CC(=O)OC1(c2ccccc2)CCN(CCc2ccccc2)CC1,x,x,x,x,22.1µM*,u
CCOC(=O)C1(CCCc2ccccc2)CCN(C2CCCC2)CC1,-12.6%,-73.7*,-18.3%,-26.6%,u,18.4µM*
CCc1ccc(NC(=O)CN2C(=O)C3(SCC(=O)N3c3ccc(F)c(F)c3)c3ccccc32)cc1 (stereo not drawn),-11.3%,x,x,x,u,18.4µM*
COCCNC(=O)[C@H]1CN2CC[C@H]1C[C@@H]2Cn1cc(CO)nn1,12.3%[176 µM],x,x,x,x,x
CCN(CC)CCCOC(=O)C(OC(C)C)(c1ccccc1)c1ccccc1,u,-56.3*,u,u,18.4µM*,23.1µM*
C=CCN1CC[C@@]23c4c5ccc(O)c4O[C@H]2/C(=N\N=C2/CC[C@@]4(O)[C@H]6Cc7ccc(O)c8c7[C@@]4(CCN6CC=C)[C@@H]2O8)CC[C@]3(O)[C@@H]1C5,u,x,x,x,29.9µM*,u
OCC1CN(c2ccncn2)CC12CCNCC2 (stereo not drawn),-14.8%,x,x,x,x,x
CCC1(c2cnc[nH]2)Cc2ccccc2C1,-5.0%[22.9 µM],x,x,x,u,u
O=P(Oc1ccccc1)(Oc1ccccc1)c1ccccc1,118.2%,-14.0,-1.7%,7.0%,16.4µM*,u
CC(NC1CCCCC1)C(O)C12CC3CC(CC(C3)C1)C2 (stereo not drawn),2.7%,-54.7*,u,u,16.4µM*,18.4µM*
O=C(COc1ccccc1Cl)N1CCCC(N2CCN(c3ccc(F)cc3)CC2)C1 (stereo not drawn),0.1%,u,-1.8%,-19.0%,u,u
CCOC(=O)C1(CCc2ccccc2)CCN(C2CCSCC2)CC1,5.4%,-17.6,-0.4%,10.8%,6.51µM*,8.2µM*
CC(C)c1ccc(NC(=O)Cn2c(=O)oc3cc(S(=O)(=O)N4CCCC4)ccc32)cc1,-18.1%,x,x,x,u,9.2µM*
COc1ccc2[nH]c(C)c(CCNCc3cc(OC)c(OC)c(OC)c3)c2c1,-23.6%,3.8,-5.6%,-16.5%,-59.7%,u
CCOc1ccc(CNCCc2ccc3c(c2)OCO3)cc1,u,-18.9,-27.5%,-20.0%,u,1.1%
CCOc1ccccc1CNCCc1ccc2c(c1)OCO2,-49.7%,-59.8*,-10.5%,-13.1%,u,u
SMILES,12-LOX inh,IL1B secr inh,HT1080-NT tox,HT1080 IDH1KD tx,TDP1 cell noCPT,DT40 TDP1 CPT
O[C@H]1[C@H](NCC2CCCC2)[C@@H](c2ccccc2)C[C@H]1O,18.1%[176 µM],x,x,x,x,x
CCC1C(c2ccccc2)NC(c2ccccc2)CC1(O)c1ccc(F)cc1 (stereo not drawn),-7.1%,-16.3,-0.4%,u,23.1µM*,u
CN(C)c1ccc(CN2CCc3nc(N4CCN(c5ccccn5)CC4)ncc3C2)cc1,u,x,x,x,20.6µM*,20.6µM*
C#C[C@]1(O)C=C[C@H]2[C@@H]3CCC4=CC(=O)CC[C@@H]4[C@H]3CC[C@@]21CC,x,x,x,x,15µM*,15µM*
O=C1NC2(Cc3ccccc31)CN(Cc1ccccn1)C2,50.2%[176 µM],x,x,x,x,x
CCOC(C(=O)OCCCN(CC)CC)(c1ccccc1)c1ccccc1,341.0%,u,-12.6%,-12.9%,u,-18.3%
c1ccc(Nc2ccc3ccccc3c2)cc1,28.3%,7.8,-0.3%,-1.9%,u,u
CCOc1cccc(=NC2CCCCC2)c2c(C)n(C)c(C)c12,-4.8%,-97.3*,20.6µM*,13µM*,2.59µM*,4.11µM*
CC(C)CCNC(=O)Cn1c(=O)oc2cc(S(=O)(=O)N3CCc4ccccc43)ccc21,-4.1%,-1.3,-5.8%,-6.3%,u,u
COC(=O)[C@@H]1[C@@H](CO)[C@@H]2Cn3c(ccc(Br)c3=O)[C@H]1N2Cc1cc(F)ccc1F,-3.9%,x,x,x,x,x
CCOC(=O)C1(CCOc2ccccc2)CCN(Cc2ccc(C)s2)CC1,0.0%,-96.3*,-21.4%,u,7.31µM*,u
O=C(N1CCC2(CC1)NCc1ccccc1-n1ccnc12)C1(c2ccccc2)CC1,5.5%,x,x,x,x,x
CCOc1c(Cl)cc(CNc2ccc(S(N)(=O)=O)cc2)cc1OC,-18.9%,27.0,-0.4%,-10.9%,16.4µM*,u
COC(=O)c1ccc(NC(=O)COC(=O)c2cn(C)c3ccccc23)cc1,-16.9%,x,x,x,x,x
C=C(C)CN1CC[C@@]23c4c5ccc(O)c4O[C@H]2c2[nH]c4ccccc4c2C[C@]3(O)[C@@H]1C5,14.8%,x,x,x,26.6µM*,-104.8%
COc1cc(CN2CCc3nc(N4CCN(c5ncccn5)CC4)ncc3C2)cc(OC)c1OC,u,x,x,x,8.2µM*,8.2µM*

# Bioassay records (PubChem BioAssay)
